Measured values from article PMC4336329 (PLoS ONE, 2015).
Hit rate of the full screen: of about 310,000 compounds, about 14,000 (4.5%) showed an effect of 50% or more. The effect is printed as a negative number. Many of the other results were omitted from the sample, so strong results are more common in it than they were.

What follows are compounds tested against human ether-à-go-go-related gene (hERG) potassium channel (human, UniProt Q12809) (assay: primary screen, population patch clamp on CHO cells stably expressing hERG; higher = less effect of the substance).
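Also: peak tail current of the secondary pulse compared with the same well before compound.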

Chain of human ether-à-go-go-related gene (hERG) potassium channel (Q12809 whole entry, looked up): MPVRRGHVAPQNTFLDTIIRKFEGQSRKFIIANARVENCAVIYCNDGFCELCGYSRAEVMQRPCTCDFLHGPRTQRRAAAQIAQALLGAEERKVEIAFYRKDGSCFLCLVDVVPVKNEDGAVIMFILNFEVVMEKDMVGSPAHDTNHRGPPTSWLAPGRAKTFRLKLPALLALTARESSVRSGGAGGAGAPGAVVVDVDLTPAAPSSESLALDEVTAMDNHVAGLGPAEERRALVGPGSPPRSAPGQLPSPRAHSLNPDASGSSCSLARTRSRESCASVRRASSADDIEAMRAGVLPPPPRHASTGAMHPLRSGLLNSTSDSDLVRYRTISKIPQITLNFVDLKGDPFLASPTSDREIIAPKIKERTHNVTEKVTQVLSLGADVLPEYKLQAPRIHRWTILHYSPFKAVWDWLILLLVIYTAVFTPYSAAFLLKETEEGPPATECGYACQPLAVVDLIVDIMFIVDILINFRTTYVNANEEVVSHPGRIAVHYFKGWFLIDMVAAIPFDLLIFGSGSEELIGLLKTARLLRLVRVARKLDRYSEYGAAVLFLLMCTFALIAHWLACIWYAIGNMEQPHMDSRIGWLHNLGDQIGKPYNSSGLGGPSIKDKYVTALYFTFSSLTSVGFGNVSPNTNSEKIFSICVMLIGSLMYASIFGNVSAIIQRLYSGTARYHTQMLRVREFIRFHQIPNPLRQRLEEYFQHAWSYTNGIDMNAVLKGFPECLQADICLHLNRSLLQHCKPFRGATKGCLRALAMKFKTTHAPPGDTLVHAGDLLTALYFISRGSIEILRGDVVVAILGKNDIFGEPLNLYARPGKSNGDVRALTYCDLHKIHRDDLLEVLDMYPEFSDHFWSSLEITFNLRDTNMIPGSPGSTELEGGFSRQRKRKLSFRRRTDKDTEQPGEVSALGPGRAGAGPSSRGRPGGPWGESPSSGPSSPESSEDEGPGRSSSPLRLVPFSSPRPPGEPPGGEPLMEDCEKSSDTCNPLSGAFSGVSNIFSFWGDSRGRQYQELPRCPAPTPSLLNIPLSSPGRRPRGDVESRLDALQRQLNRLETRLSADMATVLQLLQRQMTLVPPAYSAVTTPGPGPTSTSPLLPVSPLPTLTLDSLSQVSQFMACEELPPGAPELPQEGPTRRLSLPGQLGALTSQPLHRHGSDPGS

Going from `COc1ccc(N2CC(O)(c3ccc(OC(F)F)cc3)[N+]3=C2CCCC3)cc1.[Br-]` (stereo not shown) to `COc1ccc(N2CC(O)(c3ccc(F)cc3)[N+]3=C2CCCC3)cc1.[Br-]` (stereo not shown), the “hERG current change (%, negative = inhibition) at 10uM” value rises from -70% to -3.37%.

First: OC1(c2cccs2)CN(c2ccccc2)C2=[N+]1CCCC2.[Br-] (stereo not shown)
Second: Cc1cccc(N2CC(O)(c3cccs3)[N+]3=C2CCCC3)c1.[Br-] (stereo not shown)
The “hERG current change (%, negative = inhibition) at 10uM” value of the first is higher: 4.63% for the first, -12.3% for the second.

Going from `CCOc1ccc(N2CC(O)(c3cccs3)[N+]3=C2CCCC3)cc1.[Br-]` (stereo not shown) to `Cc1ccc(N2CC(O)(c3cccs3)[N+]3=C2CCCC3)cc1.[Br-]` (stereo not shown), the “hERG current change (%, negative = inhibition) at 10uM” value rises from -69.7% to -32.3%.

Compared with `Cc1cccc(N2CC(O)(c3cccs3)[N+]3=C2CCCC3)c1C.[Br-]` (stereo not shown), `OC1(c2cccs2)CN(c2ccc(Cl)cc2)C2=[N+]1CCCC2.[Br-]` (stereo not shown) is lower in “hERG current change (%, negative = inhibition) at 10uM” value: -43.5% for the first, -59.5% for the second.

Compared with `CCOc1ccc(N2CC(C(=O)NNC(=O)c3ccc(F)cc3)CC2=O)cc1` (stereo not shown), `CCOc1ccc(N2CC(O)(c3ccc(F)cc3)[N+]3=C2CCCC3)cc1.[Br-]` (stereo not shown) is lower in “hERG current change (%, negative = inhibition) at 10uM” value: -25.4% for the first, -71.6% for the second.

First: COc1ccc(C2(O)CN(c3ccc(C)cc3)C3=[N+]2CCCC3)cc1.[Br-] (stereo not shown)
Second: COc1ccc(N2CC(O)(c3ccc(C)cc3)[N+]3=C2CCCC3)cc1.[Br-] (stereo not shown)
The “hERG current change (%, negative = inhibition) at 10uM” value of the first is higher: -37.5% for the first, -38.9% for the second.

Compared with `Cc1cccc(C)c1NC(=O)CN1C(=O)COc2ccccc21`, `CCOC(=O)c1ccc(CNC(=O)c2cc(COc3ccccc3SC)on2)o1` is lower in “hERG current change (%, negative = inhibition) at 10uM” value: 10.5% for the first, 1.07% for the second.

First: Cc1ccc(S(=O)(=O)c2cnc(-c3ccccc3)nc2N2CCCCC2)cc1
Second: CCC(Oc1ccccc1)C(=O)Nc1nnc(S(=O)(=O)N2CCCCC2)s1 (stereo not shown)
The “hERG current change (%, negative = inhibition) at 10uM” value of the first is higher: 25.7% for the first, 12.8% for the second.

Compared with `CS(=O)(=O)c1ccc(NCCc2ccccn2)c([N+](=O)[O-])c1`, `COc1ccc(OCc2cccc(C(=O)Nn3cc([N+](=O)[O-])cn3)c2)cc1` is higher in “hERG current change (%, negative = inhibition) at 10uM” value: -22.7% for the first, -15.6% for the second.

Going from `COc1cccc(C2C(C(=O)Nc3ccc(C)cc3C)=C(C)Nc3ncnn32)c1OC` (stereo not shown) to `COc1ccc(NC(=O)c2ccc3ncsc3c2)c2ccccc12`, the “hERG current change (%, negative = inhibition) at 10uM” value falls from 7.02% to 4.56%.

Compared with `O=C(Nc1c2c(nn1-c1ccc(F)cc1)CS(=O)C2)c1ccco1` (stereo not shown), `O=C(CCNC(=O)c1ccco1)NCCc1ccc(Cl)cc1` is higher in “hERG current change (%, negative = inhibition) at 10uM” value: -21.4% for the first, -1.83% for the second.

Compared with `CC(=O)Nc1ccc(NC(=O)c2cc(=O)c3ccc(C)cc3o2)cc1`, `Cc1cc(C)cc(NC(=S)NCc2ccc(S(N)(=O)=O)cc2)c1` is lower in “hERG current change (%, negative = inhibition) at 10uM” value: 17.4% for the first, 8.2% for the second.

Going from `CCC1=NN(C(=O)Cc2ccccc2)C(O)(c2ccncc2)C1` (stereo not shown) to `Cn1c2ccccc2c2ncn(Cc3ccc(F)cc3)c(=O)c21`, the “hERG current change (%, negative = inhibition) at 10uM” value falls from 28.9% to 8%.

First: CC(C)Cn1c(N)c(C=O)c(=O)n(C)c1=O
Second: COc1ccc(C)cc1S(=O)(=O)N(CC(=O)O)c1ccc(C)cc1
The “hERG current change (%, negative = inhibition) at 10uM” value of the first is higher: 26.4% for the first, 5.39% for the second.

Compared with `COc1cccc(CN2CC(C(=O)N3CCCC3)CCC2=O)c1` (stereo not shown), `COc1cccc(CN2CC(C(=O)N3CCCCCCC3)CCC2=O)c1` (stereo not shown) is lower in “hERG current change (%, negative = inhibition) at 10uM” value: 19.4% for the first, -2.24% for the second.

Going from `Cc1cc(N2CCC(C(=O)N3CCN(c4cccc(C)c4C)CC3)CC2)n2ncnc2n1` to `Cc1cccc(N2CCN(C(=O)C3CCCCC3)CC2)c1C`, the “hERG current change (%, negative = inhibition) at 10uM” value rises from -68.7% to -24.8%.

Going from `O=C1CCC(C(=O)N2CCN(c3ccccc3Cl)CC2)CN1CC1CCCCC1` (stereo not shown) to `O=C1CCC(C(=O)N2CCN(c3ccccc3)CC2)CN1CC1CCCCC1` (stereo not shown), the “hERG current change (%, negative = inhibition) at 10uM” value rises from -72.2% to -27.5%.

First: O=C(C1CCC(=O)N(C2CCCCCC2)C1)N1CCN(c2ccccc2Cl)CC1 (stereo not shown)
Second: O=C(C1CCC(=O)N(C2CCCC2)C1)N1CCN(c2ccccc2Cl)CC1 (stereo not shown)
The “hERG current change (%, negative = inhibition) at 10uM” value of the first is lower: -42.9% for the first, -15.8% for the second.

Going from `Cc1cc(N2CCN(C(=O)OC(C)(C)C)CC2)n2ncnc2n1` to `Cc1cccc(N2CCN(C(=O)C3CC(=O)N(C4CCCC4)C3)CC2)c1C` (stereo not shown), the “hERG current change (%, negative = inhibition) at 10uM” value falls from -27.5% to -57.9%.

First: O=C(C1CCC(=O)N(C2CCCC2)C1)N1CCN(c2ccc(Cl)cc2)CC1 (stereo not shown)
Second: O=C(C1CCC(=O)N(C2CC2)C1)N1CCN(c2ccc(Cl)cc2)CC1 (stereo not shown)
The “hERG current change (%, negative = inhibition) at 10uM” value of the first is lower: -61% for the first, -38.1% for the second.

First: COc1cccc(CN2CC(C(=O)N3CCN(c4ccc(Cl)cc4)CC3)CCC2=O)c1 (stereo not shown)
Second: Cc1cccc(N2CCN(C(=O)C3CCC(=O)N(C4CC4)C3)CC2)c1C (stereo not shown)
The “hERG current change (%, negative = inhibition) at 10uM” value of the first is lower: -70.9% for the first, 0.967% for the second.

Compared with `O=C(Cn1nnc(-c2ccc(CN3CCOCC3)cc2)n1)NC1CCCCC1`, `COC(=O)c1ccc(CN2CCCC(CCC(=O)NCc3ccc(C)o3)C2)cc1` (stereo not shown) is lower in “hERG current change (%, negative = inhibition) at 10uM” value: -12.4% for the first, -67.5% for the second.

First: COc1cccc(NC(=O)CCNS(=O)(=O)c2ccc(Br)s2)c1
Second: CC(=O)c1cccc(CN2CCCC(CCC(=O)NCc3ccc(C)o3)C2)c1 (stereo not shown)
The “hERG current change (%, negative = inhibition) at 10uM” value of the first is lower: -32.6% for the first, -16.2% for the second.

First: CCCCNC(=O)C1CCN(S(=O)(=O)N2CCOCC2)CC1
Second: COc1cc(CN2CCC(N3CCC(C(=O)N4CCCC4)CC3)CC2)cc2c1OCO2
The “hERG current change (%, negative = inhibition) at 10uM” value of the first is higher: 5.58% for the first, -17.6% for the second.

Compared with `COc1ccc(OCc2nc3c4c(ncn3n2)-c2ccccc2CC42CCCC2)cc1`, `Clc1ccc(CSc2nnc3c(n2)[nH]c2ccccc23)cc1` is lower in “hERG current change (%, negative = inhibition) at 10uM” value: 6.66% for the first, -1.62% for the second.

Compared with `CCc1ccc(-c2csc3ncn(Cc4ccc(C(=O)O)cc4)c(=O)c23)cc1`, `O=C(c1cc(COc2ccc(F)cc2Cl)on1)N(CCO)Cc1cccs1` is lower in “hERG current change (%, negative = inhibition) at 10uM” value: 4.9% for the first, -31.6% for the second.

Going from `O=S(=O)(NCc1ccccc1)[C@@H]1CC2C=CC1C2` (stereo partly shown) to `O=C(C1CCC(=O)N(C2CC2)C1)N1CCC(Oc2ccccc2F)CC1` (stereo not shown), the “hERG current change (%, negative = inhibition) at 10uM” value rises from 1.81% to 2.26%.

First: O=C(C1CCC(=O)N(C2CCCC2)C1)N1CCC(Oc2ccccc2Cl)CC1 (stereo not shown)
Second: Cc1ccccc1OC1CCN(C(=O)C2CCC(=O)N(C3CCCC3)C2)CC1 (stereo not shown)
The “hERG current change (%, negative = inhibition) at 10uM” value of the first is lower: -62.1% for the first, 3.16% for the second.

Going from `Cc1ccccc1N1CCN(C(=O)C2CCC(=O)N(C3CCCC3)C2)CC1` (stereo not shown) to `Cc1ccc(CNC(=O)CCC2CCCN(C(=O)c3ccc4c(c3)OCO4)C2)o1` (stereo not shown), the “hERG current change (%, negative = inhibition) at 10uM” value rises from -22.5% to -20.5%.

Going from `COc1cc(CN2CCCC(CCC(=O)NCc3ccc(C)o3)C2)cc2c1OCO2` (stereo not shown) to `Cc1ccc(CNC(=O)CCC2CCCN(Cc3cccc4c3OCO4)C2)o1` (stereo not shown), the “hERG current change (%, negative = inhibition) at 10uM” value falls from -59.9% to -63.2%.

For `COCc1ccc(CN2CCCC(CCC(=O)NCc3ccc(C)o3)C2)o1` (stereo not shown), the “hERG current change (%, negative = inhibition) at 10uM” value was -16.7%.
